According to PubChem BioAssay AID504336 (NMMLSC, 2011):
Where “and” joins values, the source holds several entries; their conditions need not be identical. Equal values may be shown once.

assay: TOR branch reporter RPL19A-GFP response – cell-based, S. cerevisiae, third cherry pick, flow cytometry, confirmation (AID 504336);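 also: median GFP fluorescence of all gated yeast cells by flow cytometry; ratio of well median fluorescence to plate mean of DMSO wells with DMSO = 100%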; settings: S. cerevisiae RPL19A-GFP strain, 3 h, at 10 µM, stronger effect = lower value;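 active = compounds whose GFP signal falls below 65% of the DMSO control level; inconclusive = fewer than 70 yeast cells counted in the well; inactive = the rest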

GFP response relative to DMSO, inactive:
CCN(CC)C(=O)Oc1cc(=O)n(C)c2ccccc12 99.8%
CC(=O)C(Cl)C(=O)Nc1ccccc1 (centres undefined) 98.8%
COc1ccc(N/C(C)=C/C(=O)c2ccccc2)cc1 102%
Cc1ccc2c(C)ccc(O)c2n1 103%
Nc1ccc(O)c2c1C(=O)c1ccccc1C2=O 98.5%
C=CCNc1ncnc2ccc(Br)cc12 99.3%
CCCCC(=O)NCCc1cc2c(OC)ccc(OC)c2[nH]c1=O 97.5%
NC(=O)c1ccnc2c(O)cccc12 98.8%
COCC(C)NC(=O)CCS(=O)(=O)c1nc(-c2ccc(OC)cc2)cc(C(F)(F)F)n1 (centres undefined) 98.3% and 102%
Nc1nc(NCCOCCO)nc(Nc2cccc(F)c2)c1[N+](=O)[O-] 102%
Cc1nc(Nc2ccc(Br)cc2Br)c([N+](=O)[O-])c(=O)[nH]1 100%
O=C(Nc1ccccc1)ON=C1c2ccccc2-c2ccccc21 92.3%
O=C(O)c1ccc2cccc(O)c2n1 102%
O=C(O)c1ccc2cccnc2c1O 100%
O=C(Nc1cccc(Cl)c1)ON=C1c2ccccc2-c2ccccc21 102%
CC(=O)CC(=O)Nc1ccc(C(N)=O)cc1 100%
CC1=CN2C(=N)/C(=C/c3ccco3)C(=O)N=C2S1 106%
COc1ccccc1OCc1cc(C(=O)N2CCN(C)C(c3ccccc3)C2)no1 (centres undefined) 101%
COc1ccc(OC)c2c(C)cc(C)nc12 98.5%
Cc1cc(C)c2ccc(C(=O)O)nc2c1O 98.5%
C/C(=C\C(=O)c1ccc(C)cc1)Nc1cccc(O)c1 99.3%
C=CCNc1nc(N)c([N+](=O)[O-])c(Nc2cccc(Cl)c2)n1 104%
COc1ccc(Nc2nc(NN)nc(C)c2[N+](=O)[O-])cc1 99.3%
COCCCNc1nc(N)c([N+](=O)[O-])c(Nc2cc(OC)ccc2OC)n1 101%
Nn1cnc2c(c1=O)C1(CCCCC1)Cc1ccccc1-2 101%
COc1ccccc1Nc1nc(NCC(C)C)nc(N)c1[N+](=O)[O-] 102%
COc1cccc2c(Cl)c(CCCl)c(C)nc12 99.3%
Cn1cccc1C(=O)Nc1nc(-c2ccccn2)cs1 102%
C=CCNc1ncnc2ccccc12 103%
Cc1ccc(C)c(Nc2ncnc(N)c2[N+](=O)[O-])c1 99.3%
N#Cc1c(N)nc(N)nc1Nc1ccc(Br)cc1 99.6%
O=C(Nc1ccccc1)O/N=C1/CCCc2occc21 100%
COc1ccc(OC)c(Nc2nc(NCCC(C)C)nc(N)c2[N+](=O)[O-])c1 103%
Cc1ccc(Nc2nc(N)[nH]c(=O)c2N=O)cc1 102%
COc1cccc(N/C=C/C(=O)c2ccc(C)cc2)c1 103%
C/C(=C\C(=O)c1ccccc1)Nc1ccc(O)cc1 100%
Nc1ncnc(Nc2cc(Cl)cc(Cl)c2)c1[N+](=O)[O-] 102%
COC1=C/C(=C/c2c(N)n3cc(C)sc3nc2=O)C=CC1=O 103%
O=C(O)c1ccccc1-c1ccccc1C(=O)Nc1ccc(-c2nc3cc(Cl)ccc3o2)cc1 98.5%
